SMILES strings stand for the structures.

The assay in a line: basal RPMI8226 mitochondrial membrane potential changes, profiling panel, cell-based, JC-1 fluorescence, 24 h, 100 nL compound (AID 1169). Further: test concentration not given here. The following applies: RPMI8226 myeloma, JC-1 mitochondrial potential fluorescence, higher = more signal.
As for `O=C1C2C=CC(C(O)c3cccc4ccccc34)N(n3cnnc3)C2C(=O)N1Cc1ccccc1` (stereo not given), the z-score was -0.0245.
For `COCCCNC(=O)[C@]1(Cc2ccccc2N=[N+]=[N-])N=C(c2ccc(OCCCO)cc2)O[C@@H]1c1ccccc1CN=[N+]=[N-]`, the z-score was -1.2.
As for `C=C(COC)C(=O)CC[C@H](OC(=O)c1cccnc1)c1ccccc1OCCO`, the figure is -0.706; as for `CCOC(=O)N1C(c2ccc(OCCCO)cc2)=NC(C(=O)OC)N1C(=O)OCC` (stereo not given), -1.24.
On to `C=CCOC(=O)[C@H]1[C@@H]2C(=O)O[C@@H](c3ccccc3)[C@@H](c3ccccc3)N2[C@@H](c2ccc(OCCOC(=O)[C@H]3C[C@H]4C(=O)N[C@@H](CCCC[N+](C)(C)C)C(=O)N4[C@H]3c3ccc(O)cc3)cc2)[C@]12C(=O)Nc1ccccc12`, for which the z-score is -0.456.
In the case of `CC(C)N1C(=O)c2ccccc2[C@](C)(C(=O)NCCCN(C)C)[C@@H]1c1ccc(CO)cc1` it was -0.13; in that of `C=CCC(OC(C)=O)[C@@H]1[C@@H](N(Cc2ccc(-c3ccccc3)cc2)C(=O)c2ccc(C)cc2)c2cc(OCCCO)ccc2N1C(=O)c1ccc2ccccc2n1` (stereo not given in full), 0.0312.
In the case of `COC(=O)[C@@]1(Cc2ccc(F)cc2)[C@H]2c3cc(C(=O)N4CCCC4)n(Cc4ccc(Cl)c(C(F)(F)F)c4)c3C[C@H]2CN1C(=O)c1ccccc1` it was -0.673.
In the case of `COCCCNC(=O)[C@@]1(Cc2ccccc2I)c2ccccc2C(=O)N(Cc2ccccc2)[C@H]1c1ccc(CO)cc1` it was -0.136; in that of `CC(=O)NCCCC[C@@H]1NC(=O)[C@@H]2C[C@H](C(=O)NCc3ccc(F)cc3)[C@H](c3ccc(O)cc3)N2C1=O`, 0.0286.

These data come from PubChem BioAssay.
